PubChem BioAssay
Activity calls are given as the source filed them. Unless noted, how the calls were made is not given here.

What was measured:
[1] = tested on: Wnt5a (protein binding on small-molecule microarray); assay: Wnt5a binders on small-molecule microarray, primary screen, biophysical, 635/667 nm fluorescence (AID 1142); details: 635 nm fluorescence, higher = more signal;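 further: fluorescence read at 667 nm with signal to noise per printed feature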
[2] = cell viability in Huh7 cells, primary screen, cytotoxicity control for HCV replication inhibitor project, CellTiter-Glo luminescence, basal, 48 h (AID 1143); details: Huh7 HCV replicon, higher = more signal, called active from +8 up or from −8 down;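 further: Huh7 hepatoma cells carrying a hepatitis C replication reporter with no stimulus; test concentration not given here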
[3] = P. aeruginosa biofilm formation inhibitors, primary screen, PAO1 strain, BacTiter-Glo luminescence, LB-PBS (AID 1144); details: 12 h, higher = more signal
[4] = CREB reporter modulators without forskolin, primary screen, cell-based, PC12, CRE-LacZ reporter, unstimulated (AID 1145); details: no forskolin, luminescence, 4.5 h, higher = more signal, called active from +8 up or from −8 down
[5] = CREB reporter modulators under forskolin, primary screen, cell-based, PC12, CRE-LacZ reporter, forskolin-stimulated (AID 1146); details: luminescence, 4.5 h, higher = more signal, called active from +8 up or from −8 down;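 further: PC12 cells with 6xCRE LacZ reporter stimulated by forskolin 10 µM; beta-galactosidase reporter signal reflecting CREB driven transcription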
[6] = target: Streptavidin (Streptomyces avidinii) (UniProt P22629); assay: streptavidin binders on small-molecule microarray, primary screen, artefact control for SMM compound annotation, biophysical, 635/667 nm fluorescence (AID 1147); details: streptavidin binding, higher = more signal;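 further: signal reflects streptavidin binding to arrayed compounds as a control protein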
[7] = small-molecule binders of probe aInhba, primary screen, biochemical, small-molecule microarray, 635/667 nm fluorescence (AID 1148); details: higher = more signal;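 further: score merges 667nm spot fluorescence with signal-to-noise for antibody binding to printed compounds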
Torsin-1A (Homo sapiens) [8] = target: Torsin-1A (Homo sapiens) (UniProt O14656); assay: torsin A binders from cell lysate, primary screen, small-molecule microarray, wild-type, 635/667 nm (AID 1149); details: COS7 hTOR1A-WT lysate, 635 nm fluorescence, higher = more signal
Torsin-1A (Homo sapiens) [9] = target: Torsin-1A (Homo sapiens) (UniProt O14656); assay: small-molecule binders of mutant TOR1A in lysate, primary screen, cell lysate, small-molecule microarray, COS7 lysate, 635/667 nm fluorescence (AID 1150); details: COS7 hTOR1A mutant lysate, 635 nm fluorescence, higher = more signal;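 further: score pools 667 nm emission and signal to noise measuring lysate protein binding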
[10] = tested on: Sonic hedgehog protein (Shh); assay: small-molecule binders of Shh protein, primary screen, biochemical, small-molecule microarray, 635/667 nm fluorescence (AID 1151); details: small-molecule microarray binding, 635 nm fluorescence; higher = more signal;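 further: Shh protein binding to compounds spotted on small-molecule microarray slides; score combines spot fluorescence intensity with signal-to-noise across triplicate slides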
[11] = E. coli DRC41 culture turbidity changes, primary screen, E. coli filamentation inducer project, strain DRC41, OD650, 48 h (AID 1152);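 further: E. coli MC1000 strain DRC41 lacking acrAB efflux pump and sulA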; details: E. coli DRC41 (acrAB sulA), higher = more signal, called active from +8 up or from −8 down
[12] = small-molecule binders of probe aLefty1, primary screen, biochemical, small-molecule microarray, 635/667 nm fluorescence (AID 1153); details: higher = more signal;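 further: score merges spot fluorescence with signal-to-noise ratio from the scanned slide images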
[13] = PSAC antagonists in infected red cells, primary screen, cell-based, P. falciparum Indochina, OD700, 1 h (AID 1154); details: P. falciparum Indochina infected RBC osmotic lysis, higher = more signal, called active from +8 up or from −8 down
[14] = PSAC antagonists in infected red cells, primary screen, cell-based, P. falciparum Indochina, OD700, 2 h (AID 1155);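 further: lysis reports solute entry through the parasite surface anion channel PSAC; channel blockers reduce lysis of infected cells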; details: P. falciparum Indochina infected erythrocytes, osmotic lysis OD700; higher = more signal, called active from +8 up or from −8 down
[15] = osmotic lysis modulators in infected erythrocytes, primary screen, PSAC antagonist project, cell-based, P. falciparum Indochina, OD700, 3 h (AID 1156); details: higher = more signal, called active from +8 up or from −8 down
[16] = PSAC antagonists in infected red cells, primary screen, cell-based, P. falciparum Indochina, OD700, 18 h (AID 1157); details: P. falciparum Indochina infected erythrocytes, osmotic lysis OD700, 18 h; higher = more signal, called active from +8 up or from −8 down
[17] = modulators of S6 phosphorylation in cells, primary screen, cell-based, A549, cytoblot, luminescence, serum-stimulated (AID 1158); details: A549 phospho-S6 cytoblot, 5 h, higher = more signal;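 further: serum-stimulated A549 lung adenocarcinoma cells; signal is phosphorylated S6 detected by cytoblot immunostaining with HRP secondary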
[18] = target: NADPH oxidase 2 (Homo sapiens) (UniProt P04839); assay: NOX2-dependent H2O2 signal modulators, primary screen, NOX inhibitor project, cell-based, HEK293-NOX2, PMA-stimulated, Amplex Red fluorescence (AID 1159); details: 45 min, higher = more signal, called active from +8 up or from −8 down; further: test concentration not given here
[19] = target: NADPH oxidase 4 (Homo sapiens) (UniProt Q9NPH5); assay: NOX4-dependent H2O2 signal modulators, primary screen, NOX inhibitor project, cell-based, HEK293-NOX4, tetracycline-induced, Amplex Red fluorescence (AID 1160); details: 45 min, higher = more signal, called active from +8 up or from −8 down
[20] = target: NADPH oxidase 5 (Homo sapiens) (UniProt Q96PH1); assay: NOX5-dependent H2O2 signal modulators, primary screen, NOX inhibitor project, cell-based, HEK293-NOX5, Amplex Red fluorescence (AID 1161); details: HEK293-NOX5, ionomycin, 45 min, higher = more signal
NADPH oxidase 5 (Homo sapiens), sequence (Q96PH1 whole entry, looked up): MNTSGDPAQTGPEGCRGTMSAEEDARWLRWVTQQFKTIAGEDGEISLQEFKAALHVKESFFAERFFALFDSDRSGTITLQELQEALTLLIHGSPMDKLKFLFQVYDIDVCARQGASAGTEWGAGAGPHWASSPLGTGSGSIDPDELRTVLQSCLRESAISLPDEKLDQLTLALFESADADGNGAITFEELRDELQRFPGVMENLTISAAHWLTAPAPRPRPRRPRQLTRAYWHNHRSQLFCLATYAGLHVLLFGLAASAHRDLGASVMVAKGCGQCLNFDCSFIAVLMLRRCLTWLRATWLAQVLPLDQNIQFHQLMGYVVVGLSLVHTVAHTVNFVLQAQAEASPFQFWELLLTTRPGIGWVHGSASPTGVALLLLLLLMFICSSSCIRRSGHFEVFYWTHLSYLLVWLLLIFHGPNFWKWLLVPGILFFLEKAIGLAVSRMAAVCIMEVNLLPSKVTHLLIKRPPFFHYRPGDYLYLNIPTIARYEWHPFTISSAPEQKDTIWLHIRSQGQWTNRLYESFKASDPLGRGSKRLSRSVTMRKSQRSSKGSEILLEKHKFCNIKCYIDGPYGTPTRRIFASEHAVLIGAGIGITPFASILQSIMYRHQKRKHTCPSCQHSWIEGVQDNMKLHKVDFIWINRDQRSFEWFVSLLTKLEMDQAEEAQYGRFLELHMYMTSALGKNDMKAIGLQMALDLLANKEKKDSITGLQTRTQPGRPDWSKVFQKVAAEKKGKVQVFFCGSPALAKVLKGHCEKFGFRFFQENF

NADPH oxidase 2 (Homo sapiens), sequence (P04839 whole entry, looked up): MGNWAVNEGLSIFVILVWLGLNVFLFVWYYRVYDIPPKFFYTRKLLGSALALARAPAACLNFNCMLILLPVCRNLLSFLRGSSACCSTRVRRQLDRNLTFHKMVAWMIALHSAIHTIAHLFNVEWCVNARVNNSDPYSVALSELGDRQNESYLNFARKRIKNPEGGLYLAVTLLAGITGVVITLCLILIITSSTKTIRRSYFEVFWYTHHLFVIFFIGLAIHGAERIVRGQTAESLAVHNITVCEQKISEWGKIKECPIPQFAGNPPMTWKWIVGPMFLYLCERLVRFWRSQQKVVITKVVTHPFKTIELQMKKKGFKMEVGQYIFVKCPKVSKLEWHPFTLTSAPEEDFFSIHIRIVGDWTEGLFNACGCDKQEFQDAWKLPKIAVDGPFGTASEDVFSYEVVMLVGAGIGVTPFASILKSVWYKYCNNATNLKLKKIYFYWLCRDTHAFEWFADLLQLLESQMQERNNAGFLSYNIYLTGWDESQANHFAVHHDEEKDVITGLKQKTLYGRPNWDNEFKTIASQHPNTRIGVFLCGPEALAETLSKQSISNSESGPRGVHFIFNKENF
Torsin-1A (Homo sapiens), sequence (O14656 whole entry, looked up): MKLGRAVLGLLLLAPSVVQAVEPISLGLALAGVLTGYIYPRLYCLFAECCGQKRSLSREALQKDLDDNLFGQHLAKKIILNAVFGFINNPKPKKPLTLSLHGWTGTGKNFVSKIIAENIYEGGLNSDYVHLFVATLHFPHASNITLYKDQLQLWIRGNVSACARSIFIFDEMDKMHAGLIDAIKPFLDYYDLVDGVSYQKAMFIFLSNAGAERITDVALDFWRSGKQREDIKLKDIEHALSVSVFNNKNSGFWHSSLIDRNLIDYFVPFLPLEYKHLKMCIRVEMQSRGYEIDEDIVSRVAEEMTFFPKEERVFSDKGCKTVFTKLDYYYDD
NADPH oxidase 4 (Homo sapiens), sequence (Q9NPH5 whole entry, looked up): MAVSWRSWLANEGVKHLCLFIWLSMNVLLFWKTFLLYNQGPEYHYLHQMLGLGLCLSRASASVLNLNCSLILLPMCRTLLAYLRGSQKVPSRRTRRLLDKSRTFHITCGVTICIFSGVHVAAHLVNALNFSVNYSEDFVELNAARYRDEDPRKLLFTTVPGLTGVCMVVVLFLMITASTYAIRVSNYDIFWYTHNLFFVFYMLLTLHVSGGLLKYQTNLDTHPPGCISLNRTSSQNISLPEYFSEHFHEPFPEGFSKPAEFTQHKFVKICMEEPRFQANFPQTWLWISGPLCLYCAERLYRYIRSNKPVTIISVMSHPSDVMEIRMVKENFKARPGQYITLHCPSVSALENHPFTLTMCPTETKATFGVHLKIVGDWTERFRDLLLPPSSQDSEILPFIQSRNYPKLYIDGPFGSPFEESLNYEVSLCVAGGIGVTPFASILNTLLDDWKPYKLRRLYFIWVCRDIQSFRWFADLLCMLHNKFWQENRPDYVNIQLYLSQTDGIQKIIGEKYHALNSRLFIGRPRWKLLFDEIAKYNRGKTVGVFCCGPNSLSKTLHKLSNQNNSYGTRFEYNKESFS
Streptavidin (Streptomyces avidinii), sequence (P22629 whole entry, looked up): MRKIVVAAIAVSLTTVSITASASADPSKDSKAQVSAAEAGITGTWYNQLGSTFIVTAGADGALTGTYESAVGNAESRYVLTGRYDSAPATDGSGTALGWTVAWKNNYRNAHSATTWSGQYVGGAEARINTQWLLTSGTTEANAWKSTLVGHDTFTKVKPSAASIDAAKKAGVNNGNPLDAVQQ

COC(=O)[C@H](Cc1ccc(O)cc1)N[C@@H](/C=C/C1CC1)[C@H](O)Cc1ccccc1
composite z-score [1]: -0.377
z-score [2]: -0.794 (inactive)
z-score [3]: 0.814 (inactive)
z-score [4]: 7.92 (inactive)
z-score [5]: 1.6 (inactive)
composite z-score [6]: -0.295
composite z-score [7]: -0.153
composite z-score (Torsin-1A (Homo sapiens) [8]): -0.474
composite z-score (Torsin-1A (Homo sapiens) [9]): 0.0615
composite z-score [10]: -0.142
z-score [11]: -0.571 (inactive)
composite z-score [12]: -0.275
z-score [13]: 0.963 (inactive)
z-score [14]: 0.496 (inactive)
z-score [15]: 0.098 (inactive)
z-score [16]: -0.0396 (inactive)
z-score [17]: -0.557
z-score [18]: 0.0285 (inactive)
z-score [19]: 0.516 (inactive)
z-score [20]: -0.929

C=CCNC(=O)[C@H]1[C@@H]2C(=O)O[C@@H](c3ccccc3)[C@@H](c3ccccc3)N2[C@@H](c2ccc(OCCO)cc2)[C@]12C(=O)Nc1ccccc12
composite z-score [1]: -0.159
z-score [2]: -1.62 (inactive)
z-score [3]: -0.9 (inactive)
z-score [4]: 0.389 (inactive)
z-score [5]: 1.1 (inactive)
composite z-score [6]: 0.917
composite z-score [7]: -0.244
composite z-score (Torsin-1A (Homo sapiens) [8]): 0.0646
composite z-score (Torsin-1A (Homo sapiens) [9]): 0.841
composite z-score [10]: -0.0035
z-score [11]: 0.738 (inactive)
composite z-score [12]: 1.21
z-score [13]: 10.1 (active)
z-score [14]: 1.01 (inactive)
z-score [15]: -0.444 (inactive)
z-score [16]: 0.81 (inactive)
z-score [17]: 0.0226
z-score [18]: 1.87 (inactive)
z-score [19]: 0.841 (inactive)
z-score [20]: -0.101

COc1ccc(C(O)C2C=CC3C(=O)N(c4ccccc4)C(=O)C3N2Nc2ccc(C#N)cc2)cc1OCc1ccccc1 (stereo not given)
composite z-score [1]: 0.512
z-score [2]: 0.0667 (inactive)
z-score [3]: -0.753 (inactive)
z-score [4]: 1.39 (inactive)
z-score [5]: 0.338 (inactive)
composite z-score [6]: 1.65
composite z-score [7]: 0.274
composite z-score (Torsin-1A (Homo sapiens) [8]): 0.056
composite z-score (Torsin-1A (Homo sapiens) [9]): 1.12
composite z-score [10]: -0.189
z-score [11]: -1.37 (inactive)
composite z-score [12]: 0.482
z-score [13]: 9.41 (active)
z-score [14]: 2.2 (inactive)
z-score [15]: 0.918 (inactive)
z-score [16]: 1.27 (inactive)
z-score [17]: -0.98
z-score [18]: -1.69 (inactive)
z-score [19]: -2.41 (inactive)
z-score [20]: -2.45

COCCCNC(=O)[C@@]1(CCS(=O)(=O)c2ccccc2)COC(c2ccc(OCCCO)cc2)=N1
composite z-score [1]: 0.612
z-score [2]: -0.0036 (inactive)
z-score [3]: 0.86 (inactive)
z-score [4]: 0.918 (inactive)
z-score [5]: -0.387 (inactive)
composite z-score [6]: 2.53
composite z-score [7]: 0.271
composite z-score (Torsin-1A (Homo sapiens) [8]): 1.29
composite z-score (Torsin-1A (Homo sapiens) [9]): 1.49
composite z-score [10]: -0.334
z-score [11]: 1.08 (inactive)
composite z-score [12]: 0.87
z-score [13]: 29.2 (active)
z-score [14]: 24.6 (active)
z-score [15]: 0.764 (inactive)
z-score [16]: 4.31 (inactive)
z-score [17]: -0.131
z-score [18]: -0.556 (inactive)
z-score [19]: 0.25 (inactive)
z-score [20]: 0.0637

COc1ccc([Si](C)(C)[C@@H]2[C@@H](CC(=O)N3CCC[C@H]3CO)O[C@]3(C(=O)N(Cc4cccc(N5CCCCC5=O)c4)c4ccccc43)[C@H]2C)cc1
composite z-score [1]: -0.104
z-score [2]: -2.77 (inactive)
z-score [3]: -0.331 (inactive)
z-score [4]: 0.105 (inactive)
z-score [5]: -0.95 (inactive)
composite z-score [6]: -0.164
composite z-score [7]: -0.176
composite z-score (Torsin-1A (Homo sapiens) [8]): 0.594
composite z-score (Torsin-1A (Homo sapiens) [9]): 0.81
composite z-score [10]: 1.68
z-score [11]: 0.422 (inactive)
composite z-score [12]: 0.0046
z-score [13]: 3.85 (inactive)
z-score [14]: 1.23 (inactive)
z-score [15]: -1.02 (inactive)
z-score [16]: 0.278 (inactive)
z-score [17]: 0.067
z-score [18]: 2.88 (inactive)
z-score [19]: 1.64 (inactive)
z-score [20]: 4.73

CCCCCC1=C2CNC(Cc3ccccc3)(C(=O)OC)C=C2C(C)C1=O (stereo not given)
composite z-score [1]: -0.176
z-score [2]: -1.49 (inactive)
z-score [3]: 0.949 (inactive)
z-score [4]: 0.4 (inactive)
z-score [5]: 2.19 (inactive)
composite z-score [6]: 0.0482
composite z-score [7]: 0.222
composite z-score (Torsin-1A (Homo sapiens) [8]): -0.88
composite z-score (Torsin-1A (Homo sapiens) [9]): 0.154
composite z-score [10]: -0.695
z-score [11]: -1.76 (inactive)
composite z-score [12]: 0.568
z-score [13]: 2.16 (inactive)
z-score [14]: -0.21 (inactive)
z-score [15]: 1.04 (inactive)
z-score [16]: 0.422 (inactive)
z-score [17]: -0.275
z-score [18]: -0.733 (inactive)
z-score [19]: -3.5 (inactive)
z-score [20]: -3

C[N+](C)(C)CCCCNC(=O)[C@H]1C[C@H]2C(=O)N[C@@H](Cc3ccccc3)C(=O)N2[C@H]1c1cccc(OCCO)c1
composite z-score [1]: 0.278
z-score [2]: -0.15 (inactive)
z-score [3]: -0.495 (inactive)
z-score [4]: -0.13 (inactive)
z-score [5]: -0.384 (inactive)
composite z-score [6]: 0.313
composite z-score [7]: 0.152
composite z-score (Torsin-1A (Homo sapiens) [8]): 0.971
composite z-score (Torsin-1A (Homo sapiens) [9]): 0.342
composite z-score [10]: 2.23
z-score [11]: 0.0946 (inactive)
composite z-score [12]: 0.186
z-score [13]: 5.34 (inactive)
z-score [14]: 0.772 (inactive)
z-score [15]: -0.835 (inactive)
z-score [16]: 0.818 (inactive)
z-score [17]: 0.17
z-score [18]: -0.423 (inactive)
z-score [19]: -0.824 (inactive)
z-score [20]: -0.418

CCOC(=O)C1=CC[C@@H](c2ccc(OC)cc2)N(S(=O)(=O)c2ccc(C)cc2)[C@H]1c1ccc(C)cc1
composite z-score [1]: 0.151
z-score [2]: -2.4 (inactive)
z-score [3]: 0.12 (inactive)
z-score [4]: -0.415 (inactive)
z-score [5]: -0.24 (inactive)
composite z-score [6]: 0.778
composite z-score [7]: 0.1
composite z-score (Torsin-1A (Homo sapiens) [8]): -0.414
composite z-score (Torsin-1A (Homo sapiens) [9]): 0.308
composite z-score [10]: -0.625
z-score [11]: -1.22 (inactive)
composite z-score [12]: 0.578
z-score [13]: 0.833 (inactive)
z-score [14]: 0.905 (inactive)
z-score [15]: -0.715 (inactive)
z-score [16]: 0.68 (inactive)
z-score [17]: -0.752
z-score [18]: 0.864 (inactive)
z-score [19]: -0.627 (inactive)
z-score [20]: 0.0417
